Results published in PubChem BioAssay (Tox21).
Several values for one entry are separate records, joined by “and”; a condition that tells them apart may be missing. Equal entries are not always repeated. Records with an inconclusive call do not appear. A call without a number means that no potency is given here. Activity calls are given as the source filed them. Calls follow the shape of the full dose curve.

assay: qHTS assay for small molecule agonists of the p53 signaling pathway (AID 651631); conditions: HCT-116 p53RE-bla reporter, beta-lactamase FRET ratio, 16 h; series mostly up to 73.3 µM; activation: at the top concentration; also: nearly all actives have a fitted effect of over 15% in size
Excerpt: U.S. Tox21 Program National Center for Advancing Translational Sciences [NCATS] NIH Chemical Genomics Center [NCGC] U.S. Environmental Protection Agency [EPA] National Institutes of Environmental Health Sciences [NIEHS] National Toxicology Program [NTP] U.S. Food and Drug Administration [FDA] Tox21 Assay Overview: p53, a tumor suppressor protein, is activated following cellular insult, including DNA damage and other cellular stresses. The activation of p53 regulates cell fate by inducing DNA repair, cell cycle arrest, apoptosis, or cellular senescence. The activation of p53, therefore, is a good indicator of DNA damage and other cellular stresses. The CellSensor p53RE-bla HCT-116 cell line (Invitrogen) contains a stably integrated beta-lactamase reporter gene under control of the p53 response elements. The activation of the reporter gene under culture conditions can be detected by fluorescence intensity. This cell line was used to screen the Tox21 compound library in a 1536-well plate format and to identify agonists that activate the p53 signaling pathway.
Tox21 Assay Protocol Summary: The p53RE-bla cells were dispensed at 4,000 cells/5 ul/well in 1536-well black wall/clear bottom plates using a Multidrop dispenser. After the assay plates were incubated at a 37 C/5% CO2 incubator for 5 hours, 23 nL of compounds dissolved in DMSO, positive controls or DMSO only was transferred to the assay plate by a pin tool. The plates were incubated at 37 C for 16 hours. After 1 uL of LiveBLAzerTM B/G FRET substrate was added using a Flying Reagent Dispenser, the plates were incubated at room temperature for 2 hours, and fluorescence intensity was measured by an Envision plate reader.
Potency is read from the fitted curve at half-maximal effect.

Compound | activation | Potency
ClC(Cl)(Cl)c1ccccc1 | -0.601% (inactive) | –
CC1=C(C(=O)Nc2ccccc2)SCCO1 | – | inactive
CC(C)Nc1nc(Cl)nc(NC(C)C)n1 | -1.29% (inactive) | –
CC(C)Nc1ccc(Nc2ccccc2)cc1 | – | 26.6 µM (active) and 68.3 µM (active) and 30.6 µM (active)
CN(C)c1ccccc1 | – | inactive
CCOP(=S)(OCC)SCSC(C)(C)C | -2.71% (inactive) | –
CC(O)CN(CC(C)O)CC(C)O (stereo not given) | – | inactive
CC(C)CON=O | – | inactive
ClCC(Cl)CCl | – | inactive
OC(c1ccc(Cl)cc1)(c1cncnc1)c1ccccc1Cl (stereo not given) | – | inactive
CCN(CC)C(=O)C(C)Oc1cccc2ccccc12 (stereo not given) | -1.13% (inactive) | –
ClCc1ccccn1 | – | inactive
CCCCOC(=O)COC(=O)c1ccccc1C(=O)OCCCC | – | inactive
CCCCC(C#N)(Cn1cncn1)c1ccc(Cl)cc1 (stereo not given) | 2.52% (inactive) | –
COP(=O)(NC(C)=O)SC (stereo not given) | – | inactive
N#CCCCCC#N | – | inactive
c1ccc(C2CO2)cc1 (stereo not given) | – | inactive
O=C1CCCO1 | – | inactive
O=P(OCCCl)(OCCCl)OCCCl | -2.12% (inactive) | –
NC(=O)CN1CCCC1=O | -0.911% [at 34.7 µM] (inactive) | –

Compound | activation | Potency
O=NN(c1ccccc1)c1ccccc1 | 1.58% (inactive) | –
O=C(O)c1nn(Cc2ccc(Cl)cc2Cl)c2ccccc12 | -4.28% (inactive) | –
CC(C)(O)C#N | – | inactive
C[C@]12CCC(=O)C=C1CC[C@@H]1[C@@H]2CC[C@@]2(C)[C@H]1CC[C@]2(C)O | – | 21.7 µM (active)
CNC(=O)Oc1cccc2c1OC(C)(C)C2 | -0.623% (inactive) | –
CCCCCCCCCCCCCl | – | inactive
[CH3][Sn]([Cl])([Cl])[Cl] | – | inactive
Cn1c(-c2ccccc2)cc(-c2ccccc2)[n+]1C | 4.66% (inactive) | –
CCOP(=S)(OCC)OP(=S)(OCC)OCC | -0.895% (inactive) | –
CCNc1nc(Cl)nc(NC(C)(C)C#N)n1 | – | inactive
Clc1ccc(C(Cl)(Cl)Cl)cc1 | – | inactive
CCCCOCC1CO1 (stereo not given) | -0.121% (inactive) | –
COc1ccc(C=O)cc1OC | – | inactive
CC[n+]1c(-c2ccccc2)c2cc(N)ccc2c2ccc(N)cc21 | – | 3.35 µM (active) and 10.6 µM (active) and 2.16 µM (active)
C=C(C)C#N | – | inactive
CCOP(=O)(OCC)OCC | – | inactive
CCCCSP(=O)(SCCCC)SCCCC | – | inactive
Nc1ccc2ccccc2c1 | – | inactive
CC(C)(C#N)N=NC(C)(C)C#N | – | inactive
CS(=O)(=O)NC(=O)c1cc(Oc2ccc(C(F)(F)F)cc2Cl)ccc1[N+](=O)[O-] | – | inactive
